# According to PubChem BioAssay (NCATS):
# Results filed as inconclusive are left out. Where a call stands in place of a potency, no number is given. Values without a mark were called inactive. Active and inactive are the calls of the source. The call rests on the fitted dose curve; in most records, active means well fitted inhibition curve with a large enough effect; inconclusive means small, poorly fitted or top-dose-only effect; inactive means no such curve, though single readings can be large or run the other way. Starred links: 1 amine or outer side, 2 acyl side, 3 side chain; linkers in the order of their positions; H or OH if unused. Positions of bridges follow the written chain, without caps; N, C: chain ends. Non-standard residues stand in square brackets, D forms with d. Residues, ends and D or L forms follow the SMILES beside them. Chains are numbered I, II in the order given. Actinocin(9to1) = Cc1c2oc3c(C)ccc(C(=O)[*:1])c3nc-2c(C(=O)[*:2])c(N)c1=O; NMeV = CN[CH](C(=O)O)C(C)C; Sar = CNCC(=O)O
# Experiment: Primary qHTS for inhibitors of nuclear receptor binding SET domain protein 2 (NSD2) in an RCH-ACV wild type WT cells (2C) (AID 1645877); further: nearly all actives have a fitted effect of over 70% in size
# Conditions: RCH-ACV (leukaemia line) NSD2 WT (2C) viability, CellTiter-Glo, 72 h; series mostly up to 44.9 µM; activity change, negative = cell killing: at the top concentration
# Potency means the concentration at half of the fitted maximal effect.
Compound,Potency,outcome,"activity change, negative = cell killing [%]"
"Cc1c2oc3c(C)ccc(C(=O)NC4C(=O)NC(C(C)C)C(=O)N5CCCC5C(=O)N(C)CC(=O)N(C)C(C(C)C)C(=O)OC4C)c3nc-2c(C(=O)NC2C(=O)NC(C(C)C)C(=O)N3CCCC3C(=O)N(C)CC(=O)N(C)C(C(C)C)C(=O)OC2C)c(N)c1=O (centres undefined) (I: TVP[Sar][NMeV] / II: TVP[Sar][NMeV]; ester I:1-I:C, II:1-II:C; linker I:N-II:N via Actinocin(9to1); configuration not given here)",600 pM (active),,
O=C1c2cccc(O)c2C(=O)c2c(O)cc(CO)cc21,,inactive,
CN(C)c1ccc2cc(C(=O)N[C@@H](CCCN=C(N)CCl)C(=O)NCc3ccccc3)ccc2c1,,,-6.05
OC[C@@H](O)[C@@H](O)[C@H](O)[C@@H](O)CO,,inactive,
